# Measured values reported in PubChem BioAssay AID1159580 (chemical genetic matrix, 2015).
# Screen size: about 5,500 compounds; about 2,000 (36%) were called active. Inconclusive results (about 18%) are left out. The list shows a part of the results. A number with no mark means an inactive call. Rule as the data show it: active = normalized growth mostly below about 0.91 (no sharp cut-off); inconclusive = no clear call, values can overlap the other calls; inactive = mostly above about 0.92.
# Test: chemical genetic growth profiling, strain panel (AID 1159580);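 also: tested at 20 µM; growth read once vehicle control cultures reached saturation at 30 °C; 1 = growth at the plate median or of vehicle wells; lower values mean less growth of the strain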
# Conditions: S. cerevisiae deletion strains, growth OD
# [1] = locus YAR019C, strain CDC15, active compounds read low
# [2] = locus YBL105C, strain PKC1, active compounds read low
# [3] = locus YBR135W, strain CKS1, active compounds read low
# [4] = locus YBR136W, strain MEC1, active compounds read low
# [5] = locus YBR160W, strain CDC28, active compounds read low
# [6] = locus YDL017W, strain CDC7, active compounds read low
# [7] = locus YDL028C, strain MPS1, active compounds read low
# [8] = locus YDL101C, strain DUN1, active compounds read low
# [9] = locus YDL108W, strain KIN28, active compounds read low
# [10] = locus YDL132W, strain cdc53, active compounds read low
# [11] = locus YDL214C, strain PRR2, active compounds read low
# [12] = locus YDR052C, strain DBF4, active compounds read low
# [13] = locus YDR054C, strain cdc34, active compounds read low
# [14] = locus YDR226W, strain ADK1, active compounds read low
# [15] = locus YDR477W, strain SNF1, active compounds read low
# [16] = locus YER123W, strain YCK3, active compounds read low
# [17] = locus YER133W, strain GLC7, active compounds read low
# [18] = locus YFL009W, strain cdc4, active compounds read low
# [19] = locus YFL029C, strain CAK1, active compounds read low
# [20] = locus YFR003C, strain YPI1, active compounds read low
# [21] = locus YFR019W, strain FAB1, active compounds read low
# [22] = locus YFR028C, strain CDC14, active compounds read low
# [23] = locus YGR040W, strain KSS1, active compounds read low
# [24] = locus YGR052W, strain FMP48, active compounds read low
# [25] = locus YGR092W, strain DBF2, active compounds read low
# [26] = locus YHR030C, strain SLT2, active compounds read low
# [27] = locus YHR079C, strain IRE1, active compounds read low
# [28] = locus YHR082C, strain KSP1, active compounds read low
# [29] = locus YHR205W, strain SCH9, active compounds read low
# [30] = locus YIL147C, strain SLN1, active compounds read low
# [31] = locus YJL095W, strain BCK1, active compounds read low
# [32] = locus YJL128C, strain PBS2, active compounds read low
# [33] = locus YJL157C, strain FAR1, active compounds read low
# [34] = locus YJR016C, strain ILV3, active compounds read low
# [35] = locus YJR066W, strain TOR1 (second series), active compounds read low
# [36] = locus YJR066W, strain TOR1, active compounds read low
# [37] = locus YKL048C, strain ELM1, active compounds read low
# [38] = locus YKL067W, strain YNK1, active compounds read low
# [39] = locus YKL101W, strain HSL1, active compounds read low
# [40] = locus YKL193C, strain SDS22, active compounds read low
# [41] = locus YKL203C, strain TOR2, active compounds read low
# [42] = locus YLR113W, strain HOG1, active compounds read low
# [43] = locus YLR133W, strain CKI1, active compounds read low
# [44] = locus YLR403W, strain SFP1, active compounds read low
# [45] = locus YML070W, strain DAK1, active compounds read low
# [46] = locus YMR001C, strain CDC5, active compounds read low
# [47] = locus YMR205C, strain PFK2 (second series), active compounds read low
# [48] = locus YMR277W, strain FCP1, active compounds read low
# [49] = locus YNL006W, strain LST8, active compounds read low
# [50] = locus YNL020C, strain ARK1, active compounds read low
# [51] = locus YNL161W, strain CBK1, active compounds read low
# [52] = locus YNL183C, strain NPR1, active compounds read low
# [53] = locus YNL207W, strain RIO2, active compounds read low
# [54] = locus YNL222W, strain SSU72, active compounds read low
# [55] = locus YNL307C, strain MCK1 (second series), active compounds read low
# [56] = locus YOL078W, strain AVO1, active compounds read low
# [57] = locus YOL136C, strain PFK27, active compounds read low
# [58] = locus YOR061W, strain CKA2, active compounds read low
# [59] = locus YOR119C, strain RIO1, active compounds read low
# [60] = locus YOR231W, strain MKK1, active compounds read low
# [61] = locus YOR329C, strain SCD5, active compounds read low
# [62] = locus YPL031C, strain PHO85, active compounds read low
# [63] = locus YPL153C, strain RAD53, active compounds read low
# [64] = locus YPL204W, strain HRR25, active compounds read low
# [65] = locus YPL209C, strain IPL1, active compounds read low
# [66] = locus YPL256C, strain CLN2, active compounds read low
# [67] = locus YPR025C, strain CCL1, active compounds read low
# [68] = locus YPR106W, strain ISR1, active compounds read low
# [69] = locus YPR111W, strain DBF20, active compounds read low
# [70] = strain NNK1, active compounds read low
# [71] = strain TSCII, active compounds read low
structure (smiles),measurement,setting,value
Cn1cc(Br)c(-c2cccc(NS(=O)(=O)c3ccc(Cl)cc3)c2)n1,normalized growth,[1],0.987
same,normalized growth,[2],0.976
same,normalized growth,[3],0.998
same,normalized growth,[4],0.995
same,normalized growth,[5],0.979
same,normalized growth,[6],0.987
same,normalized growth,[7],0.992
same,normalized growth,[8],0.977
same,normalized growth,[9],0.999
same,normalized growth,[10],0.994
same,normalized growth,[11],1
same,normalized growth,[12],0.976
same,normalized growth,[13],0.988
same,normalized growth,[14],0.987
same,normalized growth,[15],0.992
same,normalized growth,[16],0.998
same,normalized growth,[17],1
same,normalized growth,[18],0.989
same,normalized growth,[19],0.993
same,normalized growth,[20],0.994
same,normalized growth,[21],1
same,normalized growth,[22],0.998
same,normalized growth,[23],0.995
same,normalized growth,[24],1.04
same,normalized growth,[25],0.984
same,normalized growth,[26],1.12
same,normalized growth,[27],1.11
same,normalized growth,[28],1.11
same,normalized growth,[29],0.987
same,normalized growth,[30],0.986
same,normalized growth,[31],0.988
same,normalized growth,[32],0.986
same,normalized growth,[33],0.998
same,normalized growth,[34],0.993
same,normalized growth,[35],1.01
same,normalized growth,[36],1.07
same,normalized growth,[37],0.999
same,normalized growth,[38],1.02
same,normalized growth,[39],1
same,normalized growth,[40],0.995
same,normalized growth,[41],1.06
same,normalized growth,[42],0.983
same,normalized growth,[43],1
same,normalized growth,[44],0.999
same,normalized growth,[45],1.01
same,normalized growth,[46],0.985
same,normalized growth,[47],1.01
same,normalized growth,[48],0.998
same,normalized growth,[49],0.999
same,normalized growth,[50],0.997
same,normalized growth,[51],0.981
same,normalized growth,[52],1.06
same,normalized growth,[53],0.987
same,normalized growth,[54],0.995
same,normalized growth,[55],0.98
same,normalized growth,[56],1
same,normalized growth,[57],1
same,normalized growth,[58],1
same,normalized growth,[59],1.06
same,normalized growth,[60],0.982
same,normalized growth,[61],0.986
same,normalized growth,[62],0.989
same,normalized growth,[63],0.994
same,normalized growth,[64],0.997
same,normalized growth,[65],0.992
same,normalized growth,[66],1.13
same,normalized growth,[67],0.981
same,normalized growth,[68],0.99
same,normalized growth,[69],0.985
same,normalized growth,[70],1
same,normalized growth,[71],0.993
COC(=O)c1cccc(NS(=O)(=O)c2ccc(Cl)c(Cl)c2)c1,normalized growth,[1],0.981
same,normalized growth,[2],0.969
same,normalized growth,[3],0.973
same,normalized growth,[4],0.973
same,normalized growth,[5],0.983
same,normalized growth,[6],0.978
same,normalized growth,[7],0.977
same,normalized growth,[8],0.979
same,normalized growth,[9],0.973
same,normalized growth,[10],0.981
same,normalized growth,[11],0.971
same,normalized growth,[12],0.972
same,normalized growth,[13],0.961
same,normalized growth,[14],0.986
same,normalized growth,[15],0.991
same,normalized growth,[16],0.973
same,normalized growth,[17],0.985
same,normalized growth,[18],0.97
same,normalized growth,[19],0.982
same,normalized growth,[20],0.974
same,normalized growth,[21],0.994
same,normalized growth,[22],0.973
same,normalized growth,[23],1
same,normalized growth,[24],1.01
same,normalized growth,[25],0.948
same,normalized growth,[26],0.852
same,normalized growth,[27],0.923
same,normalized growth,[28],1.08
same,normalized growth,[29],0.904
same,normalized growth,[30],0.975
same,normalized growth,[31],0.896
same,normalized growth,[32],0.902
same,normalized growth,[33],0.98
same,normalized growth,[34],0.981
same,normalized growth,[35],0.98
same,normalized growth,[36],1.06
same,normalized growth,[37],0.949
same,normalized growth,[38],0.972
same,normalized growth,[39],0.962
same,normalized growth,[40],0.974
same,normalized growth,[41],1.05
same,normalized growth,[42],0.861 (active)
same,normalized growth,[43],0.978
same,normalized growth,[44],0.985
same,normalized growth,[45],0.963
same,normalized growth,[46],0.975
same,normalized growth,[47],0.977
same,normalized growth,[48],0.973
same,normalized growth,[49],0.978
same,normalized growth,[50],0.974
same,normalized growth,[51],0.982
same,normalized growth,[52],1.04
same,normalized growth,[53],0.974
same,normalized growth,[54],0.98
same,normalized growth,[55],0.973
same,normalized growth,[56],0.979
same,normalized growth,[57],0.959
same,normalized growth,[58],0.986
same,normalized growth,[59],1.05
same,normalized growth,[60],0.953
same,normalized growth,[61],0.977
same,normalized growth,[62],0.98
same,normalized growth,[63],0.963
same,normalized growth,[64],0.959
same,normalized growth,[65],0.981
same,normalized growth,[66],0.895
same,normalized growth,[67],0.977
same,normalized growth,[68],0.977
same,normalized growth,[69],0.972
same,normalized growth,[70],0.966
same,normalized growth,[71],0.98
O=S(=O)(Nc1c(F)cccc1F)c1ccc(Cl)c(Cl)c1,normalized growth,[1],0.933
same,normalized growth,[2],0.946
same,normalized growth,[3],0.932
same,normalized growth,[4],0.943
same,normalized growth,[5],0.937
same,normalized growth,[6],0.945
same,normalized growth,[7],0.939
same,normalized growth,[8],0.949
same,normalized growth,[9],0.947
same,normalized growth,[10],0.961
same,normalized growth,[11],0.984
same,normalized growth,[12],0.956
same,normalized growth,[13],0.933
same,normalized growth,[14],0.943
same,normalized growth,[15],0.959
same,normalized growth,[16],0.962
same,normalized growth,[17],0.964
same,normalized growth,[18],0.931
same,normalized growth,[19],0.933
same,normalized growth,[20],0.946
same,normalized growth,[21],0.948
same,normalized growth,[22],0.933
same,normalized growth,[23],0.951
same,normalized growth,[24],1.05
same,normalized growth,[25],0.843
same,normalized growth,[26],0.956
same,normalized growth,[27],0.942
same,normalized growth,[28],1
same,normalized growth,[29],0.982
same,normalized growth,[30],0.933
same,normalized growth,[31],0.947
same,normalized growth,[32],0.874
same,normalized growth,[33],0.97
same,normalized growth,[34],0.931
same,normalized growth,[35],0.967
same,normalized growth,[36],1.03
same,normalized growth,[37],0.93
same,normalized growth,[38],0.962
same,normalized growth,[39],0.96
same,normalized growth,[40],0.937
same,normalized growth,[41],1.02
same,normalized growth,[42],0.926
same,normalized growth,[43],0.964
same,normalized growth,[44],0.966
same,normalized growth,[45],0.961
same,normalized growth,[46],0.937
same,normalized growth,[47],0.973
same,normalized growth,[48],0.936
same,normalized growth,[49],0.941
same,normalized growth,[50],0.955
same,normalized growth,[51],0.94
same,normalized growth,[52],0.947
same,normalized growth,[53],0.937
same,normalized growth,[54],0.937
same,normalized growth,[55],0.95
same,normalized growth,[56],0.938
same,normalized growth,[57],0.985
same,normalized growth,[58],0.969
same,normalized growth,[59],1.05
same,normalized growth,[60],0.935
same,normalized growth,[61],0.943
same,normalized growth,[62],0.964
same,normalized growth,[63],0.927
same,normalized growth,[64],0.95
same,normalized growth,[65],0.94
same,normalized growth,[66],0.914
same,normalized growth,[67],0.934
same,normalized growth,[68],0.957
same,normalized growth,[69],0.934
same,normalized growth,[70],0.953
same,normalized growth,[71],0.93
N[C@@H](Cc1cnc[nH]1)C(=O)O,normalized growth,"locus YAL013W, strain DEP1, active compounds read low",0.963
same,normalized growth,"locus YAL040C, strain CLN3, active compounds read low",0.939
same,normalized growth,"locus YCL061C, strain MRC1 (second series), active compounds read low",0.987
same,normalized growth,"locus YDR363W, strain ESC2, active compounds read low",0.979
same,normalized growth,"locus YER002W, strain NOP16, active compounds read low",0.991
same,normalized growth,"locus YMR307W, strain GAS1, active compounds read low",0.986
same,normalized growth,"locus YNL128W, strain TEP1, active compounds read low",0.978
same,normalized growth,"locus YNL153C, strain GIM3, active compounds read low",1.01
same,normalized growth,"locus YNL175C, strain NOP13, active compounds read low",0.989
same,normalized growth,"locus YNL197C, strain WHI3, active compounds read low",0.988
same,normalized growth,"locus YNL224C, strain SQS1, active compounds read low",0.996
same,normalized growth,"locus YOR083W, strain WHI5 (second series), active compounds read low",1.03
